In all, about 69,000 compounds went through this assay and about 8,600 (12%) showed an effect of 50% or more. The sample as a whole holds a higher share of strong results than the screen did.
Test system: Plasmodium berghei
Test: Screen against P. berghei liver stage (PbLuc), transformed with Luciferase, at 10uM
Type: functional, HepG2
Details: tested at 10 uM

SMILES	INHIBITION [%]
Cc1ccc(OCC(C)NS(C)(=O)=O)cc1 (centres undefined)	-1.7
CN(C)CCOCC1CN(Cc2cccs2)Cc2ccnn2C1 (centres undefined)	33.4
O=C1NCCN1C1CCN(CCOc2cccc3ccccc23)CC1	69.1
CCSc1ncc(CN2CCN(c3nc(C)ncc3C)CC2)cn1	56.6
COc1cc(Br)cc(CNC2CCCNC2=O)c1O (centres undefined)	60
O=C(Nc1nc2c(s1)CNCC2)C1CC1	52.7
CCNC(=O)N1CCC(NC(=O)NCCc2cccc(C)c2)C1 (centres undefined)	77.7
Cc1cnn(CC2CN(CCCS(C)(=O)=O)CCO2)c1 (centres undefined)	-12.1
O=C(CC1CCCO1)N1CCCN(c2cccnn2)CC1 (centres undefined)	7.12
Cc1ccc2c(c1)cc(CN1CC[C@](C)(O)[C@H](C)C1)n2C	42.1
CCn1cnnc1CNS(=O)(=O)N1CCCC1c1ccco1 (centres undefined)	-120
CCN(CC)c1ccc(CNS(=O)(=O)C2CCOCC2)cc1F	62.9
Cn1cnnc1C1CCN(C(=O)CCOc2ccc(Cl)cc2)CC1	11.9
CN(C)C(=O)CO[C@H]1CN(Cc2ccsc2)[C@@H]2COC[C@H]12	-0.284
Cc1cccc(-n2cnc(Cl)c2C(=O)O)c1	8.08
CS(=O)(=O)N1CCCC(C(=O)Nc2cnn(Cc3ccc(F)cc3)c2)C1 (centres undefined)	30.8
CN(C)CC(=O)N1C[C@@H]2CC[C@H](Oc3ccccc3Cl)[C@@H]2C1	37.5
CCN1C[C@H]2CCN(C(=O)Nc3ccccc3C)CC[C@H]2S1(=O)=O	50.6
Nc1nc(CN2CCN(c3nccs3)CC2)cs1	22.3
CNS(=O)(=O)Cc1ccc(CNC(=O)Nc2cn[nH]c2)cc1	27.9
CC(C)c1noc(C2CCCN2S(=O)(=O)Cc2ccc(F)cc2)n1 (centres undefined)	28.7
CC(=O)NCC(=O)N1CCC2(CC1)NC(=O)CC2c1cccnc1 (centres undefined)	34.6

SMILES	INHIBITION [%]
CCCOC1CCCN(C(=O)c2cc(CN(CC)CC)c(CC)o2)C1 (centres undefined)	18.5
CCc1c(C(=O)O)nnn1-c1cccc(C)c1C	6.09
c1cnn(CCCO[C@@H]2CN(C3CCOCC3)[C@@H]3CCCO[C@@H]32)c1	-40.9
CC(C)c1ncncc1C(=O)N1CCN(Cc2cscn2)CC1	49.3
c1cc(OCc2ccc3c(c2)OCO3)ccc1CNC1CC1	73.4
NC1CCCCN(Cc2cc(C3CCCCC3)no2)C1 (centres undefined)	57.8
Cc1noc(C)c1CN1CCC(c2ccnn2CCO)CC1	-43.5
CCc1nc(CCNC(=O)Nc2cccc(C(=O)NC)c2C)cs1	-12.5
Cc1nc2n(n1)CC(NCc1cnn(-c3ccccc3)n1)CC2 (centres undefined)	-39.4
Cc1nccn1CCC(=O)N1CCCN(c2ccccc2)CC1	28.7
Cc1nccc(NCc2cncc3c2CCN(CCN(C)C)C3)n1	29.4
CSc1ccc(C(=O)C2CCCN(C(=O)CCn3cnnn3)C2)cc1 (centres undefined)	5.91
Cn1cncc1-c1nnc([C@H]2CCN(Cc3ccc(F)c(F)c3)C2)o1	11.4
N#Cc1ncn(CC(=O)N2CCCC2c2cccs2)n1 (centres undefined)	23.3
Cc1ccc(CN2CCC3(CC2)C(=O)Nc2ccccc23)s1	23.5
Cc1ccc(C)c(CC(=O)NC2(C#N)CCOCC2)c1	20.4
O=C(Cc1ccsc1)N1C[C@@H]2CN(Cc3ccoc3)CCO[C@@H]2C1	16.5
Cc1nnc2n1CCN(C(=O)C1CCC(n3cccc3)CC1)C2 (centres undefined)	20.8
CS(=O)(=O)N1CCC(NC(=O)COc2cccc(Cl)c2)CC1	-35.7
CC(C)n1c(=O)[nH]c2cn(-c3ccc(Br)cc3)c(=O)n21	-17.3
COc1cc(CNC(C)Cn2cccn2)cc(OC)c1 (centres undefined)	25.1
O=C(Cc1ccccc1Cl)N1CCN(CC(O)COCCO)CC1 (centres undefined)	57.85

SMILES	INHIBITION [%]
CC1N(c2cnn(C)c2)C(=O)COC12CCN(c1ncccn1)CC2 (centres undefined)	58.3
COc1c(C2CCCN2CC(=O)NCc2ccccn2)c(C)nn1C (centres undefined)	19.6
CS(=O)(=O)NCC(Cc1cccc(F)c1)N1CCNC1=O (centres undefined)	15.7
Cc1cccc(C(=O)N2CCN(c3ccc(-n4cccc4)nn3)CC2)c1	51.5
CN1CCN(C)C2(CCN(C(=O)CC(F)(F)F)CC2)C1=O	27.5
O=C(NCCSC1CCCC1)c1cc(Cl)ccn1	-45
Cc1ncc2c(n1)CN(CCCc1ccccc1)CC2	-21.8
Cc1ccc(CNC(c2ccccc2)c2nccn2C)cc1 (centres undefined)	33.6
NC(=O)NCC(=O)N1CCC2(CC1)c1ccccc1CC2O (centres undefined)	28.3
CN(C)C(=O)COC1COC2(CCN(c3cnccn3)CC2)C1 (centres undefined)	21.6
O=c1cccnn1CC1CN(Cc2ccsc2)Cc2nccn2C1 (centres undefined)	40.4
CN(Cc1ccccc1)c1cnn(CC2COCCO2)c(=O)c1 (centres undefined)	28.2
CN(C)c1ccc(C(=O)NCc2cccnc2-n2cncn2)cc1F	52.6
Cc1ccc(S(=O)(=O)N2CC[C@H]3CO[C@H](CN(C)C)[C@H]3C2)cc1	32.2
CCOc1ncnc2c1CCN(S(=O)(=O)c1ccccc1)CC2	41.2
COc1ccc(OC)c(CN2CCCCCC2c2cccs2)c1 (centres undefined)	50.5
COCC(=O)N1CCCC2(CCN(c3ccsc3)C2=O)C1 (centres undefined)	37
O=C(CCCc1cn[nH]c1)N1C[C@@H](CN2CCOCC2)[C@@H](CO)C1	2.3
CCCS(=O)(=O)NCc1nc(C)cc(N2CCCC2)n1	56.6
CN1CCN(c2cc(CNC(=O)c3ccc(Cl)o3)ccn2)CC1	38.45
CC(C)(C)c1ccc(C2(C(=O)NCCS(N)(=O)=O)CC2)cc1	68.5
NC(=O)Cn1nc(-c2ccccc2F)ccc1=O	15.4

SMILES	INHIBITION [%]
Cc1ccc(Cn2cc(Br)c(NS(C)(=O)=O)n2)cc1	19.575
CCCN1CCCC2(CCN(c3nc(C)nc4ccsc34)C2)C1=O (centres undefined)	76.5
COCCOCC(C)NC(=O)COc1nn(C)c2nc(C)cc(C)c12 (centres undefined)	9.63
Cc1nc(-c2ccsc2)ccc1C(=O)NCCCN1CCOCC1	25.315
Cc1nc(C2CCCN2C(=O)CCc2ccccc2)ncc1C(N)=O (centres undefined)	18.3
CCNC(c1cccnc1)c1ccc(F)cc1F (centres undefined)	30.6
Cc1nc(N(C)CCN(C)C)c2cnn(C)c2n1	29.2
COc1ccccc1N1CCN(C(=O)CCn2ccc(C)n2)CC1(C)C	8.48
Cc1cc(NCc2ccc(S(N)(=O)=O)cc2)nc(C)n1	41.5
N#Cc1cnc(N2Cc3cnn(Cc4ccc(F)cc4)c3C2)nc1N	61.2
COCCN1CCN(S(C)(=O)=O)Cc2ccc(C)nc21	16.9
COc1ccc2nnc(CCCC(=O)NCc3ccccc3F)n2n1	-6.09
CC(=O)N1CCc2ncn(C)c2C1C(=O)N1CCCC1 (centres undefined)	45.8
COc1ccc2c(c1)CCCN2C(=O)CNCC1CN(C)CCO1 (centres undefined)	-39.2
COCC1Cn2nnc(-c3cnn(C)c3)c2CN1Cc1ccc(C)o1 (centres undefined)	-1.12
CC(C)NC(=O)N1CCN(C(=O)NC(C)C)CC2(CNC(=O)C2)C1	-2.17
O=C(c1cccnc1)N1CCCC(c2ncncc2-c2ccncc2)C1 (centres undefined)	44.8
CC(C)SCc1cccc(NC(=O)NC(C)c2nc[nH]n2)c1 (centres undefined)	5.33
c1cnnc(NCC2CN(CC3CCOCC3)CCO2)c1 (centres undefined)	-35.7
Cc1nc(Nc2ccccn2)cc(C2CCCN2C2CCOCC2)n1 (centres undefined)	20.8
Cc1cc(NCCOCCS(C)(=O)=O)nc2ccccc12	46.6
CC(C)CN(CC(O)c1ccc(F)cc1)C(=O)c1cc[nH]n1 (centres undefined)	39.5

SMILES	INHIBITION [%]
Cc1ccc2[nH]c(CNC(=O)C3CC4(CCNCC4)CN3C)nc2c1C (centres undefined)	66.3
CC(=O)N(C)Cc1cccc(NC(=O)N(C)Cc2nccs2)c1	-49.3
Cc1csc(CN2CCC[C@]3(C[C@@H](OCC4CC4)CO3)C2)n1	35.6
Cc1cc(C)nc(N2CCCC(c3nccn3CCCN(C)C)C2)c1 (centres undefined)	17.1
Cn1cc(CN2CC[C@H]3OCC[C@@H](C(=O)NC4CCCC4)[C@@H]3C2)cn1	10
CCOCc1nc(N2CCCC2)sc1C(=O)NCCC(=O)OCC	2.55
COCC(=O)N1CCN(C(C)c2ncc(-c3ccccc3)o2)CC1 (centres undefined)	40.2
CN(C)c1nccc(N2CCO[C@H]3CN(Cc4nccn4C)C[C@H]32)n1	80.2
CCc1ncnc2c1CCN(Cc1nccs1)CC2	-2.41
O=C(NCc1cccs1)[C@H]1CC[C@@H]2[C@@H](CCN2c2ncccn2)O1	-50.8
Cc1cccc(C(=O)N2CCCn3c(CN4CCCCC4)nnc3C2)c1	25.2
CCS(=O)(=O)CCN(C)C(=O)NC(C)c1ccc(C)s1 (centres undefined)	22.6
CCC(=O)N1CC[C@H]2[C@H](C[C@@H](CN3CCCC3)N2c2nccs2)C1	-0.284
COCc1ccc(CNc2cncc(-n3cccn3)n2)cc1	-21.9
CC1(C(N)=O)CCCN(c2cnccn2)C1 (centres undefined)	53.2
CCCC(=O)Nc1ccc2c(c1)C1(CCOCC1)CN2CCOC	52.1
CCc1cnc(N2C[C@@H](NC(=O)c3cscn3)[C@H]3COC[C@H]32)nc1	-82.5
CC(C)c1nnsc1CNC(=O)C1CCN(C(C)C)CC1	5.94
COC(=O)CC1CN(Cc2ccn(-c3ccc(F)cc3)n2)CCO1 (centres undefined)	52.2
CC(C)C(c1cccnc1)N(C)C(=O)Cc1ccc(O)cc1 (centres undefined)	-30
CCN1CCCC2(CCN(Cc3nnc(C4CC4)o3)C2)C1=O (centres undefined)	-9.18

Reference: ChEMBL document CHEMBL4513216, “Probing the Open Global Health Chemical Diversity Library for Multistage-Active Starting Points for Next-Generation Antimalarials” (ACS Infect Dis, 2020)
